# Laboratory results published in PubChem BioAssay (Tox21).
# Where “and” joins values, the source holds several entries; their conditions need not be identical. Equal values may be shown once. Inconclusive results are not listed. Where a call stands in place of a potency, no number is given. The source holds several records for some structures; these can differ, active in one and inactive in another. Calls of active or inactive are those of the source. Unless noted, calls follow the shape of the full dose curve.
# Tests used:
# [1] = Nuclear factor erythroid 2-related factor 2/antioxidant responsive element (Nrf2/ARE) small molecule agonists: qHTS cell viability counter screen in human keratinocytes (AID 1919968; active = well fitted curve in the direction sought with a large enough effect in the repeat runs; an effect the other way counts as inactive or inconclusive; also: nearly all actives have a fitted effect of over 55% in size)
# Outline: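 Stably transfected HaCaT (KeratinoSens), 1,500/well. Test agents in DMSO were applied for 23 h, 37 C/5% CO2. CellTiter-Fluor was incubated 1 h before the fluorescence read.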
# [2] = Nuclear factor erythroid 2-related factor 2/antioxidant responsive element (Nrf2/ARE) small molecule agonists: luciferase reporter gene qHTS assay in human keratinocytes (AID 1919969); also: nearly all actives have a fitted effect of over 35% in size; also: potency is read from the fitted curve at half-maximal effect
# [3] = target: Gonadotropin-releasing hormone receptor (Homo sapiens) (UniProt P30968); test: Human gonadotropin-releasing hormone receptor (GnRHR) small molecule agonists, calcium flux assay in GnRHR-HEK293 cells (AID 1920063); also: nearly all actives have a fitted effect of over 35% in size
# Sequence of Gonadotropin-releasing hormone receptor (Homo sapiens) (P30968 whole entry, looked up): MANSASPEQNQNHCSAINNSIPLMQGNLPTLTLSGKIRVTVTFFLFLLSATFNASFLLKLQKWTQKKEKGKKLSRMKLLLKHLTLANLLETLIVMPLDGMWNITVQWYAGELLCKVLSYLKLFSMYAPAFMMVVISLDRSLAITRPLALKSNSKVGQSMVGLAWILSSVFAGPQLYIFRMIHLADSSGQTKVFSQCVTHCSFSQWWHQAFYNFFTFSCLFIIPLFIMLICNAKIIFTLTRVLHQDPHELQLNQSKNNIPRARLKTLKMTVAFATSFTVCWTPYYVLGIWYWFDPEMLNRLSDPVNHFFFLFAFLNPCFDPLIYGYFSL
# Outline: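 Stable human GnRHR HEK293 line. 18 h plating, then calcium dye for 1 h at 37 C. Agonist-mode compound addition from DMSO stocks; fluorescence monitored 3 min.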
# [4] = target: KiSS-1 receptor (Homo sapiens) (UniProt Q969F8); test: Human kisspeptin (KISS1R) small molecule agonists, calcium flux assay in KISS1R-HEK293 cells (AID 1920064; active = well fitted curve in the direction sought with a large enough effect in the repeat runs; an effect the other way counts as inactive or inconclusive)
# Sequence of KiSS-1 receptor (Homo sapiens) (Q969F8 whole entry, looked up): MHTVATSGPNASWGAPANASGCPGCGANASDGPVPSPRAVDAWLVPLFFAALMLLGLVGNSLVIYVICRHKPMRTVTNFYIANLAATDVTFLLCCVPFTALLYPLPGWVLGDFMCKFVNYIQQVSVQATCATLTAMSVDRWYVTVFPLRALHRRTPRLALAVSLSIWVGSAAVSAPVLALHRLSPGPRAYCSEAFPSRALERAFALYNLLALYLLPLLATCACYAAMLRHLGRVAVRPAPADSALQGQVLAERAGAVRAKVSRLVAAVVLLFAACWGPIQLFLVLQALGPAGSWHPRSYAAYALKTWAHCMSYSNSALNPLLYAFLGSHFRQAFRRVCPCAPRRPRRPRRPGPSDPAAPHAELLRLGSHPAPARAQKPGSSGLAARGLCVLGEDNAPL
# Outline: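 After overnight (18 h) culture at 37 C/5% CO2, human KISS1R-HEK293 cells received calcium dye for 1 h, then test compound; emission at 540 nm (excitation 480 nm) was tracked for 3 min.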
# [5] = G protein-coupled receptor (GPCR) small molecule agonists, calcium flux assay: HEK293 wild type cell line counter screen (AID 1920065)
# Outline: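 Following 18 h incubation at 37 C/5% CO2, plates got calcium dye for 1 h; compounds, ATP or DMSO were then pinned in and fluorescence followed kinetically (480/540 nm).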
# [6] = p53 small molecule agonists, cell-based qHTS assay with human liver microsomes (AID 1963577);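 also: p53 response element beta-lactamase reporter cells with liver microsomes plus NADPH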
# Outline: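 Metabolically competent format: test substances, human liver microsomes and NADPH (both 0.5 mg/mL final) incubated with p53RE-bla cells 16 h at 37 C. Beta-lactamase reporter signal then quantified by fluorescence.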
# [7] = p53 small molecule agonists, cell-based qHTS assay with rat liver microsomes (AID 1963578)
# Outline: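 Each plate received p53RE-bla cells, then compound, then rat liver microsomes and NADPH (both 0.5 mg/mL final). Plates were held 16 h at 37 C, and beta-lactamase activity was detected with LiveBLAzer over 2 h.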
# [8] = p53 small molecule agonists, cell-based qHTS assay with human liver microsomes: qHTS cell viability counter screen (AID 1963579); also: nearly all actives have a fitted effect of over 45% in size
# Outline: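 Tox21 library compounds, delivered from DMSO stocks, were tested on p53RE-bla cells together with 0.5 mg/mL human liver microsomes and 0.5 mg/mL NADPH (final) over 16 h at 37 C; CellTiter-Glo luminescence served as the cytotoxicity measure.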
# [9] = p53 small molecule agonists, cell-based qHTS assay with rat liver microsomes: qHTS cell viability counter screen (AID 1963580); also: nearly all actives have a fitted effect of over 45% in size
# Outline: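 Cytotoxicity counter screen: intracellular ATP read by CellTiter-Glo luminescence in the p53 reporter wells. HCT-116 p53RE-bla cells were treated for 16 h at 37 C alongside rat liver microsomes and NADPH, each 0.5 mg/mL final.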
# [10] = p53 small molecule agonists, cell-based qHTS assay: qHTS cell viability counter screen (AID 1963581); also: nearly all actives have a fitted effect of over 45% in size
# Outline: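 qHTS counter screen: 16 h compound exposure at 37 C of p53RE-bla HCT-116 cells (4,000 per well, seeded 5 h prior), cell viability by ATP luminescence.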
# [11] = p53 small molecule agonists, cell-based qHTS assay (AID 1963582; active = well fitted activation curve with a large enough effect in the signal ratio in the repeat runs, not every such curve was filed as active; the % refers to the signal ratio)
# Outline: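 Measured: fluorescence from cleaved LiveBLAzer substrate. System: p53RE-bla cells, 16 h compound treatment at 37 C, 2 h substrate step at room temperature.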
# [12] = cAMP Responsive Elements (CRE) small molecule agonists, cell-based qHTS assay (AID 1963590)
# Outline: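 Test agents in DMSO were incubated 3 h at 37 C/5% CO2 with CRE-bla HEK 293T cells seeded 18 h earlier; LiveBLAzer B/G FRET substrate was added and read after 2 h at room temperature.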
# [13] = target: Beta-2 adrenergic receptor (Homo sapiens) (UniProt P07550); test: Adrenergic beta2 receptor (ADRB2) small molecule antagonists, cell-based qHTS assay (AID 1963592); also: series mostly up to about 92 µM; nearly all actives have a fitted effect of over 50% in size
# Sequence of Beta-2 adrenergic receptor (Homo sapiens) (P07550 whole entry, looked up): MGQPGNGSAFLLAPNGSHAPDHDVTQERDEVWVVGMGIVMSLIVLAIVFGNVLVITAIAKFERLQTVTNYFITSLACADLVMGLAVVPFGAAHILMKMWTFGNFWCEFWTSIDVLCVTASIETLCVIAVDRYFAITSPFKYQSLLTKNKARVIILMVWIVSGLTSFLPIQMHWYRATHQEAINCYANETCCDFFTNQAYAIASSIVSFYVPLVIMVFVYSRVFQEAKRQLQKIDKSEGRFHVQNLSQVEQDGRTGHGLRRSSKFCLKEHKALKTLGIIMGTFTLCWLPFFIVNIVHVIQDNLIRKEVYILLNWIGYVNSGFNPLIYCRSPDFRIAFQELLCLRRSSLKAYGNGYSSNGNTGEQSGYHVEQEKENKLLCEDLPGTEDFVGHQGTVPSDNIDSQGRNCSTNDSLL
# Outline: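 Assay format: CHO-ADRB2 cells, 18-20hr seeding at 37C/5% CO2, then compound plus 1nM isoproterenol agonist mix for 0.5hr RT. Homogeneous time-resolved fluorescence cAMP detection after 1hr, expressed as 665/615 nm ratio.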
# [14] = target: Beta-2 adrenergic receptor (Homo sapiens) (UniProt P07550); test: Adrenergic beta2 receptor (ADRB2) small molecule agonists, cell-based qHTS assay (AID 1963593);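 also: CHO cells stably overexpressing human ADRB2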
# Outline: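 CHO cells stably over-expressing ADRB2 were plated overnight at 37C, then dosed with compounds plus a stimulation mix containing 100uM IBMX and 25uM Ro-20-1724 for 0.5hr at room temperature. cAMP was measured by HTRF competition, 1hr.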
# [15] = target: D(2) dopamine receptor (Homo sapiens) (UniProt P14416); test: Dopamine D2 receptor (DRD2) small molecule agonists, cell-based qHTS assay (AID 1963594); also: nearly all actives have a fitted effect of over 35% in size
# Sequence of D(2) dopamine receptor (Homo sapiens) (P14416 whole entry, looked up): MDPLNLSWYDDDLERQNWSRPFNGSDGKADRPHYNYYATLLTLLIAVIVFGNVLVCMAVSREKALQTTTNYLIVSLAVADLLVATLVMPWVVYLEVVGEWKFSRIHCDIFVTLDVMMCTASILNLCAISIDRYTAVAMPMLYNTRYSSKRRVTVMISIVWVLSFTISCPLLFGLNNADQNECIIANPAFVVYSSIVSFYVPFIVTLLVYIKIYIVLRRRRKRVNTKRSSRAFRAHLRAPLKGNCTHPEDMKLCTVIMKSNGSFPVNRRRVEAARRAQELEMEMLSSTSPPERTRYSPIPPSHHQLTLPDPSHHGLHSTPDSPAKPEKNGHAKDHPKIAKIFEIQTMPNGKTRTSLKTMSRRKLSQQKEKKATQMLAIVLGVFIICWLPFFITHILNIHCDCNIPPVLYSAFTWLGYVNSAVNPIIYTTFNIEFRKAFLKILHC
# Outline: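 cAMP accumulation in DRD2-HEK293 cells measured by HTRF after 1 h detection; compounds added 10 min before NKH477 (200nM […]) forskolin-analogue stimulation, 30 min at room temperature, with Ro20-1724 present at 0.1 mM final.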
# [16] = target: D(2) dopamine receptor (Homo sapiens) (UniProt P14416); test: Dopamine D2 receptor (DRD2) small molecule antagonists, cell-based qHTS assay (AID 1963595; active = well fitted inhibition curve with a large enough effect in the signal ratio in the repeat runs, with a control signal flat; the % refers to the signal ratio)
# Outline: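 HTRF cAMP read-out at 665 and 620 nm emission (340 nm excitation). Antagonist mode: compounds were tested against 12 nM quinpirole in DRD2-HEK293 cells, with 200 nM NKH477 raising cAMP and 0.1 mM Ro20-1724 blocking its breakdown.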
# [17] = target: 5-hydroxytryptamine receptor 2A (Homo sapiens) (UniProt P28223); test: 5-hydroxytryptamine receptor 2A (HTR2A) small molecule antagonists, cell-based qHTS assay (AID 1963586); also: nearly all actives have a fitted effect of over 45% in size
# Sequence of 5-hydroxytryptamine receptor 2A (Homo sapiens) (P28223 whole entry, looked up): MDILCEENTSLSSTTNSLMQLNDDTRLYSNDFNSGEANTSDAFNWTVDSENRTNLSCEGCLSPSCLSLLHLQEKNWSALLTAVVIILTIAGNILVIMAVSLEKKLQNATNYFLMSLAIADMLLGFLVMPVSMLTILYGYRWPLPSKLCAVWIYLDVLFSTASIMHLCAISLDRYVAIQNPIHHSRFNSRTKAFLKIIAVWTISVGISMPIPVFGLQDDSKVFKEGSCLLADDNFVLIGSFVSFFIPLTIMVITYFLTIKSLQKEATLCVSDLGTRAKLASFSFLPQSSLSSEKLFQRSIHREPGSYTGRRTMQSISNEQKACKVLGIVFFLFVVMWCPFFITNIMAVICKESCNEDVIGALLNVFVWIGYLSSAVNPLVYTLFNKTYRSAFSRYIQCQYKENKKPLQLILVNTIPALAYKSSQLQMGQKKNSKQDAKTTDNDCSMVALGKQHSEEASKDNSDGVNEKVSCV
# Outline: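 CHO cells stably expressing human HTR2A were plated for 18 h at 37 C, then loaded with calcium dye for 1 h. Compounds were preincubated 5 min at room temperature before DOI (4 nM solution) was added. Kinetic fluorescence was read for 3 min.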
# [18] = target: Muscarinic acetylcholine receptor M1 (Homo sapiens) (UniProt P11229); test: Cholinergic receptor muscarinic 1 (CHRM1) small molecule agonists, cell-based qHTS assay (AID 1963589); also: nearly all actives have a fitted effect of over 35% in size
# Sequence of Muscarinic acetylcholine receptor M1 (Homo sapiens) (P11229 whole entry, looked up): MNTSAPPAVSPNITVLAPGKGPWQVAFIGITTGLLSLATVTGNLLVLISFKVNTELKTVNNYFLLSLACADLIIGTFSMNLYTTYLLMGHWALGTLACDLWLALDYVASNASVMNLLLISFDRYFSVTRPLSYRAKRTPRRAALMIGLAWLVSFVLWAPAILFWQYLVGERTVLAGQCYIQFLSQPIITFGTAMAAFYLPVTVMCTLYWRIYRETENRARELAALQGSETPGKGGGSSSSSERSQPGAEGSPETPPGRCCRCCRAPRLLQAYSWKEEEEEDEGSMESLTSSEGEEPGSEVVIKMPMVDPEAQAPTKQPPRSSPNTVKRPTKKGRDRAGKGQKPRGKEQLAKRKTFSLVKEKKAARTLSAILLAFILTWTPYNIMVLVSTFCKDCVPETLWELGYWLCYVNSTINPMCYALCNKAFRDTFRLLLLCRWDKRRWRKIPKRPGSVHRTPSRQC
# Outline: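 Kinetic fluorescence (1 s intervals) of calcium-sensitive dye in human M1 CHO cells after compound addition; cells pre-incubated 18 h at 37 C/5% CO2 and dye-loaded 1 h.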
# [19] = cAMP Responsive Elements (CRE) small molecule antagonists, cell-based qHTS assay (AID 1963591; active = well fitted inhibition curve with a large enough effect in the signal ratio in the repeat runs, not every such curve was filed as active; the % refers to the signal ratio)
# Outline: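 Reporter line CRE-bla HEK 293T in dialyzed-FBS DMEM; cells preincubated 18 h, treated 3 h with compound plus NKH477 (0.25 uM final); LiveBLAzer FRET, 2 h RT.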
# [20] = target: 5-hydroxytryptamine receptor 2A (Homo sapiens) (UniProt P28223); test: 5-hydroxytryptamine receptor 2A (HTR2A) small molecule agonists, cell-based qHTS assay (AID 1963587); also: nearly all actives have a fitted effect of over 30% in size
# Outline: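 Kinetic calcium-flux fluorescence (2 min, 1 sec intervals) after compound addition in agonist mode. HTR2A-CHO cells were cultured 18 h, then dye-loaded 1 h at 37 C.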
SMILES,Potency [1],Potency [2],Potency [3],Potency [4],Potency [5],Potency [6],Potency [7],Potency [8],Potency [9],Potency [10],Potency [11],Potency [12],Potency [13],Potency [14],Potency [15],Potency [16],Potency [17],Potency [18],Potency [19],Potency [20]
Cc1ccnc2c1NC(=O)c1cccnc1N2C1CC1,inactive,inactive,inactive,inactive,inactive,inactive,inactive,inactive,inactive,inactive,inactive,inactive,inactive,inactive,inactive,inactive,–,–,–,–
CCCCCCCCCCC=CC1CC(=O)OC1=O (stereo not drawn),inactive,inactive,inactive,inactive,inactive,inactive,inactive,inactive,inactive,inactive,–,–,inactive,–,inactive,inactive,inactive,inactive,inactive,–
Cc1c(N(C)CS(=O)(=O)O)c(=O)n(-c2ccccc2)n1C,inactive,inactive,inactive,inactive,inactive,inactive,inactive,inactive,inactive,inactive,inactive,inactive,inactive,–,inactive,inactive,–,–,–,–
Oc1ccc2ccccc2c1N=Nc1ccccc1,inactive,30.6 µM (active) and 21.7 µM (active),inactive,inactive,inactive,inactive,inactive,inactive,inactive,inactive,–,inactive,inactive,–,inactive,inactive,inactive,inactive,inactive,–
O=C(O)CCCCC1CCSS1 (stereo not drawn),inactive,5.44 µM (active) and inactive,inactive,inactive,inactive,inactive,inactive,inactive,inactive,inactive,inactive,inactive,inactive,inactive,inactive,–,–,–,–,–
O=C(CC(C(=O)OC1CCCCC1)S(=O)(=O)O)OC1CCCCC1 (stereo not drawn),inactive,inactive,inactive,inactive,inactive,inactive,inactive,inactive,inactive,inactive,–,inactive,inactive,inactive,inactive,inactive,inactive,inactive,inactive,inactive
